# Positions count from the first letter of the chain named.
# Assays:
# Test in all cases: PBM; 200 nM protein, PBS
# Details in all cases: dsDNA, one strand shown
# [1] = molecular target: T1, VENTX (Homo sapiens, UniProt O95231 78-163, R121Q)
# T1 sequence: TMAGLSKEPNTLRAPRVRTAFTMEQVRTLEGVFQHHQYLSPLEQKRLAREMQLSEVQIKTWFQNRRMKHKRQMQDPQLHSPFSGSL
# [2] = molecular target: HOXB9 (Homo sapiens, UniProt P17482 171-250, T197M)
# [3] = molecular target: T2, VENTX (Homo sapiens, UniProt O95231 78-163)
# T2 sequence: T1 sequence with Q44R
# [4] = molecular target: T3, VENTX (Homo sapiens, UniProt O95231 78-163, Y115F)
# T3 sequence: T1 sequence with Y38F, Q44R
# [5] = molecular target: HOXB9 (Homo sapiens, UniProt P17482 171-250)
# [6] = molecular target: HOXB9 (Homo sapiens, UniProt P17482 171-250, R186Q)
# [7] = molecular target: T4, PAX4 (Homo sapiens, UniProt O43316 9-242, R200K)
# T4 sequence: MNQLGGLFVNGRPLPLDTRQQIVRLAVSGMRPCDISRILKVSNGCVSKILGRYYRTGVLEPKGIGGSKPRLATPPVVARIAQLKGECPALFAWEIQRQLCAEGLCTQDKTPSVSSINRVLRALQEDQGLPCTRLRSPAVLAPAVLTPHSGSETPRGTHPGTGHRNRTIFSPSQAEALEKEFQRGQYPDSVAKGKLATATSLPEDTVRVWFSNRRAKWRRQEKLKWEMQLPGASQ
# [8] = molecular target: PRRX1 (Homo sapiens, UniProt P54821 80-166, F113S)
# [9] = molecular target: T5, PAX4 (Homo sapiens, UniProt O43316 9-242)
# T5 sequence: T4 sequence with K192R
# [10] = molecular target: ALX1 (Homo sapiens, UniProt Q15699 118-204, L144V)
# [11] = molecular target: ALX3 (Homo sapiens, UniProt O95076 139-225, N203Q)
# [12] = molecular target: T6, PAX4 (Homo sapiens, UniProt O43316 9-242, R200Q)
# T6 sequence: T4 sequence with K192Q
# [13] = molecular target: ALX1 (Homo sapiens, UniProt Q15699 118-204, L144R)
# [14] = molecular target: T7, PAX4 (Homo sapiens, UniProt O43316 9-242, F177V)
# T7 sequence: T4 sequence with F169V, K192R
# [15] = molecular target: ALX3 (Homo sapiens, UniProt O95076 139-225)
# [16] = molecular target: T8, PAX4 (Homo sapiens, UniProt O43316 9-242, F177Y)
# T8 sequence: T4 sequence with F169Y, K192R
# [17] = molecular target: ALX3 (Homo sapiens, UniProt O95076 139-225, L168Q)
# [18] = molecular target: ALX3 (Homo sapiens, UniProt O95076 139-225, L168V)
# [19] = molecular target: T9, PAX4 (Homo sapiens, UniProt O43316 9-242, R227W)
# T9 sequence: T4 sequence with K192R, R219W
# [20] = molecular target: ALX1 (Homo sapiens, UniProt Q15699 118-204)
# [21] = molecular target: ALX3 (Homo sapiens, UniProt O95076 139-225, N203S)
# [22] = molecular target: PRRX1 (Homo sapiens, UniProt P54821 80-166)
# [23] = molecular target: HOXA4 (Homo sapiens, UniProt Q00056 201-287, W262R)
# [24] = molecular target: HOXA4 (Homo sapiens, UniProt Q00056 201-287, R217L)
# [25] = molecular target: HOXA4 (Homo sapiens, UniProt Q00056 201-287)
# [26] = molecular target: HOXA4 (Homo sapiens, UniProt Q00056 201-287, W262F)
# Sequence of HOXA4 (Homo sapiens, UniProt Q00056 201-287, W262F) (Q00056 201-287 W262F): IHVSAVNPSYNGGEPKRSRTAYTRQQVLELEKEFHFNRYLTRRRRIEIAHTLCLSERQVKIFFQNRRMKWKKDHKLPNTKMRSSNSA
# Sequence of PRRX1 (Homo sapiens, UniProt P54821 80-166, F113S) (P54821 80-166 F113S): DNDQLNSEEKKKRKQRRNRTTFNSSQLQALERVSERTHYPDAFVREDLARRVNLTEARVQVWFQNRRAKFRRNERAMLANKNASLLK
# Sequence of HOXB9 (Homo sapiens, UniProt P17482 171-250) (P17482 171-250): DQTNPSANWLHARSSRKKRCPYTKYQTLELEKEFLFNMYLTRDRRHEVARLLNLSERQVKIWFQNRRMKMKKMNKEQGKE
# Sequence of HOXB9 (Homo sapiens, UniProt P17482 171-250, T197M) (P17482 171-250 T197M): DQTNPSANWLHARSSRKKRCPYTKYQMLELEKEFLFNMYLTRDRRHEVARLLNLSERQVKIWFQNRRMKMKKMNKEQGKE
# Sequence of HOXB9 (Homo sapiens, UniProt P17482 171-250, R186Q) (P17482 171-250 R186Q): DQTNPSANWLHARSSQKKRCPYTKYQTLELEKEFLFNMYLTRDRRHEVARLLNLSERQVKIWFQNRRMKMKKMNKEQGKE
# Sequence of PRRX1 (Homo sapiens, UniProt P54821 80-166) (P54821 80-166): as the sequence (P54821 80-166 F113S) above, with S34F counted along it
# Sequence of HOXA4 (Homo sapiens, UniProt Q00056 201-287, R217L) (Q00056 201-287 R217L): as the sequence (Q00056 201-287 W262F) above, with R17L, F62W counted along it
# Sequence of ALX3 (Homo sapiens, UniProt O95076 139-225, L168V) (O95076 139-225 L168V): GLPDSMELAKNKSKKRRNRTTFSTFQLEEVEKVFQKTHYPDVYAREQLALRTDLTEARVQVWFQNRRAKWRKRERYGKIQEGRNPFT
# Sequence of ALX3 (Homo sapiens, UniProt O95076 139-225, L168Q) (O95076 139-225 L168Q): as the sequence (O95076 139-225 L168V) above, with V30Q counted along it
# Sequence of HOXA4 (Homo sapiens, UniProt Q00056 201-287, W262R) (Q00056 201-287 W262R): as the sequence (Q00056 201-287 W262F) above, with F62R counted along it
# Sequence of ALX1 (Homo sapiens, UniProt Q15699 118-204) (Q15699 118-204): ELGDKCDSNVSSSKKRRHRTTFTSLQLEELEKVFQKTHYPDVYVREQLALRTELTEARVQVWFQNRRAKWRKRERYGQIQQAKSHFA
# Sequence of ALX3 (Homo sapiens, UniProt O95076 139-225, N203Q) (O95076 139-225 N203Q): as the sequence (O95076 139-225 L168V) above, with V30L, N65Q counted along it
# Sequence of HOXA4 (Homo sapiens, UniProt Q00056 201-287) (Q00056 201-287): as the sequence (Q00056 201-287 W262F) above, with F62W counted along it
# Sequence of ALX3 (Homo sapiens, UniProt O95076 139-225, N203S) (O95076 139-225 N203S): as the sequence (O95076 139-225 L168V) above, with V30L, N65S counted along it
# Sequence of ALX1 (Homo sapiens, UniProt Q15699 118-204, L144V) (Q15699 118-204 L144V): as the sequence (Q15699 118-204) above, with L27V counted along it
# Sequence of ALX3 (Homo sapiens, UniProt O95076 139-225) (O95076 139-225): as the sequence (O95076 139-225 L168V) above, with V30L counted along it
# Sequence of ALX1 (Homo sapiens, UniProt Q15699 118-204, L144R) (Q15699 118-204 L144R): as the sequence (Q15699 118-204) above, with L27R counted along it
sequence,measurement,setting,value
CTCCCGAG,binding signal,[1],"8.03 upbm affinity estimate (log intensity, higher = more binding, comparable within an allelic series)"
same,binding signal,[2],"8.41 upbm affinity estimate (log intensity, higher = more binding, comparable within an allelic series)"
same,binding signal,[3],"8.1 upbm affinity estimate (log intensity, higher = more binding, comparable within an allelic series)"
same,binding signal,[4],"8.07 upbm affinity estimate (log intensity, higher = more binding, comparable within an allelic series)"
same,binding signal,[5],"8.42 upbm affinity estimate (log intensity, higher = more binding, comparable within an allelic series)"
same,binding signal,[6],"8.44 upbm affinity estimate (log intensity, higher = more binding, comparable within an allelic series)"
GCCGCAGC,binding signal,[1],"8.08 upbm affinity estimate (log intensity, higher = more binding, comparable within an allelic series)"
same,binding signal,[2],"8.46 upbm affinity estimate (log intensity, higher = more binding, comparable within an allelic series)"
same,binding signal,[3],"8.11 upbm affinity estimate (log intensity, higher = more binding, comparable within an allelic series)"
same,binding signal,[7],"9.27 upbm affinity estimate (log intensity, higher = more binding, comparable within an allelic series)"
same,binding signal,[8],"9.25 upbm affinity estimate (log intensity, higher = more binding, comparable within an allelic series)"
same,binding signal,[4],"8.14 upbm affinity estimate (log intensity, higher = more binding, comparable within an allelic series)"
same,binding signal,[9],"9.2 upbm affinity estimate (log intensity, higher = more binding, comparable within an allelic series)"
same,binding signal,[5],"8.33 upbm affinity estimate (log intensity, higher = more binding, comparable within an allelic series)"
same,binding signal,[10],"6.7 upbm affinity estimate (log intensity, higher = more binding, comparable within an allelic series)"
same,binding signal,[11],"7.73 upbm affinity estimate (log intensity, higher = more binding, comparable within an allelic series)"
same,binding signal,[12],"9.23 upbm affinity estimate (log intensity, higher = more binding, comparable within an allelic series)"
same,binding signal,[13],"6.73 upbm affinity estimate (log intensity, higher = more binding, comparable within an allelic series)"
same,binding signal,[14],"9.18 upbm affinity estimate (log intensity, higher = more binding, comparable within an allelic series)"
same,binding signal,[15],"7.89 upbm affinity estimate (log intensity, higher = more binding, comparable within an allelic series)"
same,binding signal,[16],"9.21 upbm affinity estimate (log intensity, higher = more binding, comparable within an allelic series)"
same,binding signal,[17],"7.75 upbm affinity estimate (log intensity, higher = more binding, comparable within an allelic series)"
same,binding signal,[6],"8.46 upbm affinity estimate (log intensity, higher = more binding, comparable within an allelic series)"
same,binding signal,[18],"7.74 upbm affinity estimate (log intensity, higher = more binding, comparable within an allelic series)"
same,binding signal,[19],"9.18 upbm affinity estimate (log intensity, higher = more binding, comparable within an allelic series)"
same,binding signal,[20],"6.7 upbm affinity estimate (log intensity, higher = more binding, comparable within an allelic series)"
same,binding signal,[21],"7.75 upbm affinity estimate (log intensity, higher = more binding, comparable within an allelic series)"
same,binding signal,[22],"9.47 upbm affinity estimate (log intensity, higher = more binding, comparable within an allelic series)"
ACCATTAG,binding signal,[1],"11.7 upbm affinity estimate (log intensity, higher = more binding, comparable within an allelic series)"
CCCTTCCG,binding signal,[1],"8.08 upbm affinity estimate (log intensity, higher = more binding, comparable within an allelic series)"
same,binding signal,[23],"9.79 upbm affinity estimate (log intensity, higher = more binding, comparable within an allelic series)"
same,binding signal,[3],"8.37 upbm affinity estimate (log intensity, higher = more binding, comparable within an allelic series)"
same,binding signal,[8],"9.35 upbm affinity estimate (log intensity, higher = more binding, comparable within an allelic series)"
same,binding signal,[4],"8.15 upbm affinity estimate (log intensity, higher = more binding, comparable within an allelic series)"
same,binding signal,[24],"9.96 upbm affinity estimate (log intensity, higher = more binding, comparable within an allelic series)"
same,binding signal,[25],"10 upbm affinity estimate (log intensity, higher = more binding, comparable within an allelic series)"
same,binding signal,[26],"10 upbm affinity estimate (log intensity, higher = more binding, comparable within an allelic series)"
same,binding signal,[22],"9.49 upbm affinity estimate (log intensity, higher = more binding, comparable within an allelic series)"
AATGTATC,binding signal,[1],"9.76 upbm affinity estimate (log intensity, higher = more binding, comparable within an allelic series)"
same,binding signal,[3],"10.1 upbm affinity estimate (log intensity, higher = more binding, comparable within an allelic series)"

# From PMC11006913
